By inhibition is commonly meant the drop in the measured response relative to a control, in per cent.

Among all 96,000 compounds or so, about 200 (0.21%) were called active.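 Rule for the calls: active = inhibition at 2 µM at or above a set limit, the screen mean plus 3 SD (cut at about 24% in these data); inactive = the rest.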 For the sample, actives were picked, then their nearest neighbours and some compounds at random.

The text below walks through data of PubChem BioAssay AID640 (Columbia University Molecular Screening Center, 2007).

The assay deals with Tyrosine-protein phosphatase non-receptor type 22 (Homo sapiens) (UniProt Q9Y2R2). The experiment in a line: PTPN22 phosphatase inhibitors, primary screen, biochemical, DiFMUP fluorescence, 2 µM (AID 640).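 Note: 0% = DMSO with enzyme and 100% = enzyme fully blocked by orthovanadate.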 To be noted: recombinant LYP catalytic domain, at 2 µM, hits give high values.
Sequence of Tyrosine-protein phosphatase non-receptor type 22 (Homo sapiens) (Q9Y2R2 whole entry, looked up, the tested form may be a part): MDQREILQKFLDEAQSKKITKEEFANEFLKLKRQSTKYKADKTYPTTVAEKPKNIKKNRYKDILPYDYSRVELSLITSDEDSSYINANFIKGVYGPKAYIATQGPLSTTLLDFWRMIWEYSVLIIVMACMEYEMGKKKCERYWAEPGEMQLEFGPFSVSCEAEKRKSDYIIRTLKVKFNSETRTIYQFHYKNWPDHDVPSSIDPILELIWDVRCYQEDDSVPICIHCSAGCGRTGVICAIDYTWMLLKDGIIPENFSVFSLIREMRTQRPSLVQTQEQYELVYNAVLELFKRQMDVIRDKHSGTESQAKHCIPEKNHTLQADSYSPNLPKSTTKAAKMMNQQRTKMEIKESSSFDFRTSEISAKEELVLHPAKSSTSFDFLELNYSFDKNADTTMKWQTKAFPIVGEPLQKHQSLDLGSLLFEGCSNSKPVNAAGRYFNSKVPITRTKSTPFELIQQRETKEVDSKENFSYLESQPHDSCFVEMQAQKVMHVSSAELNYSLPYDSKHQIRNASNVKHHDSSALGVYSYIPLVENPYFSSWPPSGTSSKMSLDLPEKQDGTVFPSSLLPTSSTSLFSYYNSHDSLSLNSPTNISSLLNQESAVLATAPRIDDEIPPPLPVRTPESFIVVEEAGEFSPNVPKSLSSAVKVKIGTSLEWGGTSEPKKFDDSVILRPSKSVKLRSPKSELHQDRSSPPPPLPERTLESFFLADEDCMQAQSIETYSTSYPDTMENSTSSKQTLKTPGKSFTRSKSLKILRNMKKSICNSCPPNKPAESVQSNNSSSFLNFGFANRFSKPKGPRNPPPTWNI
Take `Cc1ccc(CN2CCN(/N=C/c3ccco3)CC2)c(C)c1`: the inhibition was 6.2% (inactive). For `CCCCNCc1ccc(SC)cc1`, the inhibition was -8.8% (inactive). Turning to `Cc1ccc(Cl)cc1NC(=O)COC(=O)C1CCCCC1`, the inhibition was -5.7% (inactive). In the case of `CCN1CCN(C(=O)/C=C\C(=O)O)CC1`, the inhibition was -7% (inactive).

Consider `CNc1nc(SC)nc(N(C#N)CC(=O)OC)n1`, for which the inhibition is -3.4% (inactive).

Consider `COc1ccc(CCN2C(=O)C3CC=C(C)CC3C2=O)cc1OC` (stereo not given), for which the inhibition was 3.1% (inactive). For the molecule `Cc1cc(-n2nc(C)cc2C)n2nc(C)c(-c3ccccc3)c2n1`, the inhibition is -2.6% (inactive). With `CCOc1cccc(NC(=O)Cn2nc(-c3ccc4c(c3)OCCO4)ccc2=O)c1`, the inhibition was 7.6% (inactive). Consider `O=C(CC(O)(C(F)(F)F)C(F)(F)F)Nc1ccc(Cl)c(Cl)c1`, for which the inhibition is -2.3% (inactive). As for `CCOC(=O)c1[nH]c(C)c(C(=O)OCC(=O)N2c3ccccc3CC2C)c1C` (stereo not given), the inhibition was 2.3% (inactive).

Turning to `Cc1ccccc1C(=O)N1CCC(C(=O)Nc2ccc(S(=O)(=O)N(C)C(C)C)cc2)CC1`, the inhibition is 3.5% (inactive).

Consider `CCC(C)NC(=O)CSC1=Nc2ccccc2C2=NC(CCC(=O)NCc3ccco3)C(=O)N12` (stereo not given), for which the inhibition was 6.7% (inactive).

For `CC(C)(C)NC(=O)CN(Cc1cccs1)C(=O)CNS(=O)(=O)c1ccccc1`, the inhibition is -1.7% (inactive).

With `COc1ccc(/C=N/Nc2nc3ccccc3c(=O)[nH]2)cc1`, the inhibition was 2.7% (inactive).

With `Cc1cnc(NC(=O)C2CCCC2)s1`, the inhibition was -5.5% (inactive).

`CCOC(=O)C(Sc1ncc(C#N)c(N)n1)C(C)C` (stereo not given): the inhibition is 4.5% (inactive). With `Cc1ccc(OCC(=O)N/N=C\c2ccco2)c(C)c1`, the inhibition is -4.2% (inactive).

Regarding `CN1CCCN(S(=O)(=O)c2ccc3c(c2)OCCO3)CC1`, the inhibition is 14.9% (inactive). As to `COCC(=O)Nc1ccc(Br)cc1`, the inhibition is -3.3% (inactive). Take `CON(C)S(=O)(=O)c1ccc2c(c1)NC(=O)C1CCCN21` (stereo not given): the inhibition was 6.3% (inactive).

Turning to `O=C(/C=C/Sc1ncn[nH]1)c1ccc(Cl)cc1`, the inhibition was -5.9% (inactive).

Consider `CC1CCCCN1S(=O)(=O)c1ccc(C(=O)Nc2nnc(-c3cccs3)o2)cc1` (stereo not given), for which the inhibition is 17.2% (inactive). In the case of `CCOc1c2ccc(C(=O)NC3CCCc4ccccc43)cc2nn1CC` (stereo not given), the inhibition is -7.5% (inactive).

Turning to `c1ccc2c(-c3nn4nnnc4c4ccccc34)cccc2c1`, the inhibition is 11.7% (inactive). To `Brc1ccc(-c2nnc(-c3ccccc3)o2)o1` belongs -8.3% (inactive); to `COc1ccc(/C(O)=C2\C(=O)C(=O)N(Cc3ccco3)C2c2ccc(OC)cc2OC)cc1` (stereo not given), 3% (inactive); to `CCSc1nnc(NC(=O)Cc2ccccc2OC)s1`, 15.4% (inactive). The result for `O=C(Nc1ccc2sc3ccccc3c(=O)c2c1)c1ccccc1Cl` reads 1.6% (inactive); that for `c1ccc(-c2noc(-c3cccs3)n2)nc1`, 7.6% (inactive); that for `CC(C)OC(=O)CN1C(=O)C(=O)c2ccccc21`, -2.8% (inactive). On to `Cc1ccc(OCC(=O)N/N=C/c2ccncc2)cc1`, for which the inhibition was 10.7% (inactive).

As to `COc1cc(CNCc2cccs2)cc(Br)c1OC`, the inhibition was 1.7% (inactive). Turning to `CC1=NN(C(C)C)C(=O)C1`, the inhibition is 1.5% (inactive). The result for `COc1ccc(CN2CCn3ncc(C(=O)Nc4ccc(Cl)cc4Cl)c3C2=O)cc1` reads -3.3% (inactive).

As for `Cn1c(=O)c2c(SCC(=O)N3CCOCC3)nc(C3CC3)nc2n(C)c1=O`, the inhibition was 4% (inactive). For the molecule `CCOC(=O)C1=C(C)NC(SC)=NC1c1ccccc1` (stereo not given), the inhibition was -0.6% (inactive). Take `Cc1ccc(S(=O)(=O)N(CC(=O)N2CCc3ccccc3C2)c2cccc(Cl)c2)cc1`: the inhibition is 4.6% (inactive). For `O=C(N/N=C/c1ccsc1)c1cc(O)cc(O)c1`, the inhibition was 4.4% (inactive). Regarding `Cc1ccc(OCC(=O)Nc2cccc3c2CCCC3)cc1C`, the inhibition is 10% (inactive). The result for `Cc1nc(NC(=O)CN(C)S(=O)(=O)c2ccc(Cl)cc2)sc1C` reads 6.8% (inactive); that for `Cc1ccc2nc(SC(C)C(=O)NCc3ccco3)[nH]c2c1` (stereo not given), -3.6% (inactive); that for `CC1CCc2c(nc3ncnn3c2Nc2ccc(OC(F)(F)F)cc2)C1` (stereo not given), 16.7% (inactive). The result for `CC(C)(C)C(=O)Nc1ccc(C(=O)N/N=C/c2ccccc2OC(=O)c2ccc(Cl)cc2Cl)cc1` reads 13% (inactive). Take `O=C(CCl)NNc1cccc(Cl)n1`: the inhibition is 2.9% (inactive). Consider `CC(C)C(NC(=O)c1ccc(Cl)cc1)C(=O)O` (stereo not given), for which the inhibition is 0.8% (inactive). The result for `Cc1nn(C(C)CC(=O)O)c(C)c1C` (stereo not given) reads 7.9% (inactive). With `Cc1ccc(-c2nc3ccccc3[nH]2)cc1NC(=O)c1sc2ccccc2c1Cl`, the inhibition is 24.6% (active). To `O=C(c1cccc(F)c1)N1CCN(c2ccc([N+](=O)[O-])c(N3CCCCC3)c2)CC1` belongs 8.1% (inactive); to `CCOc1c2ccc(C(=O)NCc3ccc4c(c3)OCO4)cc2nn1C`, -4.3% (inactive). On to `COc1ccc(/C(O)=C2/C(=O)C(=O)N(CC3CCCO3)C2c2ccc(OC)c(OC)c2)cc1` (stereo not given), for which the inhibition is -1.4% (inactive). As to `Cc1nc2ccccc2n1C(=O)N1CCOCC1`, the inhibition was 1.2% (inactive). With `C=CCOc1c2ccc(C(=O)N(CC)c3ccc(OC)cc3)cc2nn1C`, the inhibition is 1.1% (inactive). The result for `Cn1cc([N+](=O)[O-])c(C(=O)Nc2ccc3c(c2)OCCO3)n1` reads 3.8% (inactive); that for `Cc1ccc(CN(C(=O)c2sc3ccccc3c2Cl)C2CCS(=O)(=O)C2)cc1` (stereo not given), 3.5% (inactive); that for `CCCCCCc1cc2cc(-c3nnc(-c4ccccc4)o3)c(=O)oc2cc1O`, 16% (inactive). The result for `COCc1cc(C(C)=O)ccc1OC` reads 7.3% (inactive); that for `CC(C)(C)c1ccc(C(=O)NCC(=O)OCN2C(=O)c3ccccc3C2=O)cc1`, -8.4% (inactive); that for `O=C1Nc2cc(Cl)c(Cl)cc2N(O)N1c1cc(Cl)cc(Cl)c1`, -15.4% (inactive). `C=CCn1c(-c2ccc(Cl)cc2)ccc(C#N)c1=O`: the inhibition was 8.4% (inactive). To `CC(C)(C)NS(=O)(=O)c1ccc(NC(=O)NC2CCCCC2)cc1` belongs 13% (inactive); to `COC(=O)CNS(=O)(=O)c1ccc(OC)cc1`, -2.1% (inactive); to `c1ccc(CC2CCN(c3nc4ccccc4n4cnnc34)CC2)cc1`, 7.3% (inactive). In the case of `COc1cccc(NC(=O)CN2CCN(c3nc(-c4cccc(OC)c4)cs3)CC2)c1`, the inhibition is 8.7% (inactive).

Turning to `CSc1ccc(/C=N\NC(=O)COc2ccc(Cl)cc2Br)cc1`, the inhibition was 26.5% (active). With `O=C(c1cccc2ccccc12)N1CCN(c2ccccc2F)CC1`, the inhibition was -10.2% (inactive).

As for `CCNC(=S)N1CCN(C(=O)c2ccco2)CC1`, the inhibition is -9.6% (inactive). Take `COC(=O)c1nc2ccccc2s1`: the inhibition was -12% (inactive). On to `O=S(=O)(N/N=C\c1cccn1-c1ccccc1)c1ccc2ccccc2c1`, for which the inhibition is -4.4% (inactive). With `CC(C)c1nc(-c2ccccn2)no1`, the inhibition was 4% (inactive). With `C=CCN1C(=O)C(Cc2cccc(Cl)c2)S/C1=N/N=C/c1ccco1` (stereo not given), the inhibition is 8.9% (inactive). As to `CCOC(=O)c1cnc(SCC(=O)Nc2cccc(OC)c2)nc1N`, the inhibition is -12.3% (inactive). The result for `CCCCCCc1cc2cc(-c3nnc(-c4cccc(OC)c4)o3)c(=O)oc2cc1O` reads 30.9% (active).

On to `O=C(CCCN1C(=O)c2ccccc2C1=O)Oc1ccc(Cl)cc1`, for which the inhibition was 4.1% (inactive). To `COc1ccc2nc(SCC(=O)Nc3c(C)cc(C)cc3C)[nH]c2c1` belongs -3.6% (inactive); to `COc1ccc(Cc2nnc(SCC(=O)c3cccc([N+](=O)[O-])c3)n2C)cc1`, 15.2% (inactive).

Turning to `O=C(CSc1nc2ccccc2o1)N1c2ccccc2Sc2ccc(Cl)cc21`, the inhibition is 4.8% (inactive). With `Cn1nnnc1SCC(=O)Nc1ccccc1C(=O)NC1CC1`, the inhibition was 11.6% (inactive). Regarding `O=C(CSc1nnc(-c2cccs2)n1Cc1ccccc1)N1CCc2ccccc2C1`, the inhibition is -1.7% (inactive). As for `CCNc1nc(NC(C)C)nc(OCCOC(=O)c2ccccc2)n1`, the inhibition was -0.4% (inactive). As to `COC(=O)CNC(c1ccccc1Cl)c1cc(Br)ccc1NC(=O)CCN1CCOCC1` (stereo not given), the inhibition is 7.7% (inactive). Turning to `CCCCNC(=O)C1(c2ccc(OC)cc2)CCOCC1`, the inhibition was 6.4% (inactive).

As to `Cn1nc(C(F)(F)F)c2cc(NC(=O)OCC(C)(C)C)sc21`, the inhibition is -3.4% (inactive).

Take `Cc1noc(COc2ccccc2OCc2onc(C)c2Cl)c1Cl`: the inhibition was -6.2% (inactive). To `CCCn1c(C(Cc2ccccc2)NC(=O)COC)nc2ccccc21` (stereo not given) belongs -7.4% (inactive); to `Cc1ccc(-c2cc(C(=O)NCC3CCCO3)c3ccccc3n2)o1` (stereo not given), 2.7% (inactive). Regarding `O=C(Nc1ccon1)c1sc2ccccc2c1Cl`, the inhibition was -12.9% (inactive). Turning to `Clc1ccc(C2=CSC3=Nc4cccc5cccc(c45)N23)cc1`, the inhibition is 13.9% (inactive). Take `O=c1onc(-c2cccs2)n1Cc1ccccc1`: the inhibition is 6.3% (inactive).

Turning to `CN1CCN(C(=O)Cn2c(C(F)(F)F)nc3ccccc32)CC1`, the inhibition is 1.3% (inactive). For the molecule `CCCn1nnc(NC(=O)COc2ccc(CC)cc2)n1`, the inhibition was 14.5% (inactive).

Turning to `Cc1cc(=O)oc2cc(OCC3CC(c4ccccc4Cl)=NO3)ccc12` (stereo not given), the inhibition was 0.4% (inactive). Consider `O=C(Nc1ccccc1)O/N=C1\CCCCC1c1ccc([N+](=O)[O-])cc1[N+](=O)[O-]` (stereo not given), for which the inhibition is -11% (inactive). With `COc1ccc([N+](=O)[O-])cc1C1NN=C(c2cccc3ccccc23)S1` (stereo not given), the inhibition is 10.1% (inactive).

With `CC(C)(C)c1cc(=O)n2c(nc3ccccc32)[nH]1`, the inhibition is 16.2% (inactive).

Regarding `COc1ccc2oc(=O)c(C(=O)NCc3ccccn3)cc2c1`, the inhibition is -1.3% (inactive). Take `Cc1ccc2c(Cl)c(C(=O)NCCCn3ccnc3)sc2c1`: the inhibition is -1.4% (inactive). The result for `Clc1ccccc1SCc1nc2ccccc2[nH]1` reads 2.7% (inactive); that for `Cc1ccc(NC(=O)CSCC(=O)N2CCOCC2)cc1`, -3.1% (inactive). As to `CCOc1ccccc1NC(=O)C1CCCN(C(=O)Nc2ccccc2)C1` (stereo not given), the inhibition was -6% (inactive). To `O=C(Nc1ccccc1[N+](=O)[O-])C1C(c2ccccc2)=C1c1ccccc1` belongs -0.6% (inactive).
